Test results: the supplement of paper PMC13380429
Structures can show the parent of a compound that is named as a salt.

Tested on: Vero E6 infected with SARS-CoV-2
Experiment: inhibition of SARS-CoV-2 cytopathic effect; higher = more antiviral protection, active = above 15
Conditions: 48 h

Measured: inhibition of SARS-CoV-2 cytopathic effect

CCCOc1ccc(Br)cc1-c1cc(-c2ccc(Cl)cc2)[nH]c1-c1ccncc1
inactive: 1 nM -1.64% | 8.33 nM 0.84% | 100 nM 0.25% | 833.33 nM -0.83% | 10000 nM -5.61%

CO[C@H]1/C=C\C=C(/C)C(=O)NC2=CC(=O)C(NCCN(C)C)=C(C[C@@H](C)C[C@H](OC)[C@H](O)[C@@H](C)/C=C(\C)[C@@H]1OC(N)=O)C2=O [alvespimycin]
inactive: 1 nM 0.5% | 8.33 nM 1.37% | 100 nM 0.62% | 833.33 nM 1.28% | 10000 nM 12.4%

C/C=C/c1cc(OC)c(OC)cc1OC [alpha-asarone]
inactive: 1 nM 0.99% | 8.33 nM 0.62% | 100 nM -3.56% | 833.33 nM -3.9% | 10000 nM -0.33%

CN[C@@H]1[C@H](O[C@H]2[C@H](O[C@H]3[C@H](O)[C@@H](O)[C@H](N=C(N)N)[C@@H](O)[C@@H]3N=C(N)N)O[C@@H](C)[C@]2(O)C=O)O[C@@H](CO)[C@H](O)[C@H]1O [STREPTOMYCIN SULFATE [5mM; 10% aq DMSO + 5mM ethanolamine]]
inactive: 1 nM -0.46% | 8.33 nM -1.64% | 100 nM -0.12% | 833.33 nM 1.53% | 10000 nM 0.2%

CN(C)C(=O)COC(=O)Cc1ccc(OC(=O)c2ccc(NC(=N)N)cc2)cc1 [Camostat mesylate]
inactive: 1 nM 0.94% | 8.33 nM -0.39% | 100 nM -0.94% | 833.33 nM 1.08% | 10000 nM -0.11%

C/C(=N\c1ccccc1N)c1c(C)cc(=O)n(O)c1O
inactive: 1 nM -2.19% | 8.33 nM -2.18% | 100 nM -1.91% | 833.33 nM 3.65% | 10000 nM 1.35%
